Assay outcomes deposited in PubChem BioAssay by National Center for Advancing Translational Sciences (NCATS).
BRCA1 expr up = BRCA1 expression activation | MCF7-BRCA1-FFLuc reporter, luminescence, 48 h; response scale: scaled: vehicle 0%, 10 µM genistein 100% | 1.1% of 380,000 active | Potency, µM (series often up to 46.1 µM), without a hit: at the top dose activation, actives largely listed as activators; further: potency means the concentration at half of the fitted maximal effect; nearly all actives have a fitted effect of over 80% in size
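Quantitative HTS in MCF7 cells stably reporting BRCA1 expression via firefly luciferase. Compound treatment lasts 48 h at 37 °C in phenol-red free MEM. Activation is expressed relative to genistein at 10 microM and DMSO.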
IL2 activator = activates IL-2 in a cell-based reporter assay. IL-2 activation reporter assay, cell-based qHTS; stimulated with anti-CD3/CD4/CD28 beads; in transgenic mouse T cells. activation, % (series mostly up to about 46 µM). 0.065% of 360,000 active. AID 652025; in the data active means activation above about 50%; inconclusive means mostly about 30% to 49%; further: 0% is about no effect
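Readout is EGFP and DsRed signal by fluorescent plate cytometry after 18 h at 37 degrees C. Transgenic mouse T cells (750/well) received compound for 60 min before bead stimulation (anti-CD3, anti-CD4, anti-CD28); memory T cells served as non-tolerant control.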
Mito fusion act = mitochondrial division inhibition or fusion activation; S. cerevisiae fusion-defective mutant growth rescue, CellTiterGlo 48 h; Potency, µM (series often up to 46.1 µM), for inactives: at the highest dose growth rescue (activation), most hits filed as activators; 0.23% of 320,000 active; AID 485298; further: potency means the concentration at half of the fitted maximal effect; % of control where 0% means no effect; nearly all actives have a fitted effect of over 45% in size
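Compounds are tested for their ability to restore growth of mitochondrial fusion-defective yeast strains at non-permissive 37C in YPEG medium over 48 hours. Viability is quantified by luciferase luminescence.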
PTHR1 ag = PTHR1 (human) receptor agonism; AID 743266; Q03431; Potency, µM (series often up to 115 µM), for the others: at the highest dose activation, hits mostly activators; HEK293 GP2 PTHR1 cells, GloSensor cAMP luminescence, 1 h; 0.075% of 410,000 active; further: potency means the concentration at half of the fitted maximal effect; nearly all actives have a fitted effect of over 55% in size
Target sequence (Q03431 whole entry, looked up): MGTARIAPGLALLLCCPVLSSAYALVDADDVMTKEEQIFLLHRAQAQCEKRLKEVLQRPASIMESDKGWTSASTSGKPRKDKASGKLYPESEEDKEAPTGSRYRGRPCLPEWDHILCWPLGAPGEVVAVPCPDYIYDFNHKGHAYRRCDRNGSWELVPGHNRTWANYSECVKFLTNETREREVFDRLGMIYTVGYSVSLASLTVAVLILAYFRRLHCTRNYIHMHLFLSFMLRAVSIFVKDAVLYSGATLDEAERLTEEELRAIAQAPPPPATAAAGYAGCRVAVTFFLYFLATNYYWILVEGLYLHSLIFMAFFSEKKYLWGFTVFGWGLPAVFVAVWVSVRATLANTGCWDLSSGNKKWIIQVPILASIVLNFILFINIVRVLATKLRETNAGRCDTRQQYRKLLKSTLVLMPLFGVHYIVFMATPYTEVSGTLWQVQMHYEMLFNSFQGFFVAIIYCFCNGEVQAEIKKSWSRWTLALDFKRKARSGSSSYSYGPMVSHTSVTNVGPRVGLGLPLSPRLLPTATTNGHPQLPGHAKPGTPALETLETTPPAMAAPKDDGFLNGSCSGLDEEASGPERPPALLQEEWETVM
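HEK-293-derived GP2 cells expressing PTHR1 and a GloSensor cAMP reporter, 3,000/well, plated overnight, given luciferin plus IBMX (each 0.5 mM as added) for 1 h at 37 °C, then compound for 1 h at 37 °C. Luminescence was read after 15 min at room temperature.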
TCR activator = activates T cell receptor signaling | primary human leukocytes, anti-CD3, IL-2 HTRF, 48 h | Potency, µM (doses to about 9.22 µM), inactives show top-dose activation of IL-2 secretion, most hits filed as activators | 330,000 tested, under 10 active | AID 504894; further: % of control where 0% means no effect
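Primary human leukocytes incubated 48 hr with anti-CD3 beads plus compound, without co-stimulation. Secreted IL-2 measured by HTRF (europium cryptate/d2 anti-IL-2 pair, 320 nm excitation, 665 nm emission).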
Chronic BCR inh = inhibitors of chronic active B-cell receptor signaling | 0.05% of 340,000 active | Potency, µM (doses to about 46.1 µM), inactives show at the top dose activity change, negative = inhibition, most hits filed as inhibitors | AID 493014 | ABC-DLBCL IkBa-CBG/CBR reporter, luminescence ratio, 4 h; active means well fitted inhibition curve with a large enough effect in the signal ratio, with a control signal flat, not every such curve was filed as active; inconclusive means small, poorly fitted or top-dose-only effect, or effect the other way, or a change in a side signal; the % refers to the signal ratio;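 further: potency means the concentration at half of the fitted maximal effect; plate controls were basal doxycycline-induced cells for no effect and cells given 10 µM MG132 for full effect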
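TMD8 human ABC-DLBCL cells with doxycycline-inducible IκBα–green luciferase fusion and unfused red luciferase, in 0.5% FBS medium; compounds up to 46 uM, 4 h at 37C. Green/red luminescence ratio, filter-overlap corrected, fitted to concentration-response curves.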
* hit, by the source's call; i = inactive; ? = inconclusive; / = no result shown; [ ] = remark or other dose. An excerpt weighted towards active compounds, which were near 1.3% of everything screened. Unless noted, the call rests on the fitted dose curve; in most records, active means well fitted curve in the direction sought with a large enough effect; inconclusive means small, poorly fitted or top-dose-only effect, or another doubt; inactive means no such curve, though single readings can be large; an effect the other way counts as inactive or inconclusive.

SMILES	BRCA1 expr up	IL2 activator	Mito fusion act	PTHR1 ag	TCR activator	Chronic BCR inh
Cc1cc(OCCN2CCOCC2)ccc1Cl	12.6µM*	-1.6	-1.3%	-17.1%	7.3%	-0.9%
C(=NOCc1ccccc1)c1ccncc1	86.1%	-0.3	/	-2.7%	-2.0%	/
CC(C)c1ccc(NC(=O)C2CC3CCC2C3)cc1 (stereo not drawn)	6.31µM*	0.2	-1.6%	-24.9%	2.8%	-0.8%
Cc1ccc(C(=O)N/N=C\c2ccc(OC(=O)c3cccc(F)c3)cc2)cn1	1.9%	3.5	4.7%	-11.6%	4.5%	-3.0%
COc1ccc(OC)c(Nc2c3c(nc4ccccc24)CCC3)c1	-46.3%	-3.5	-10.4%	i	-8.3%	15.8µM*
O=C(CCCCCN1C(=O)c2cccc3cccc(c23)C1=O)NC1CCS(=O)(=O)C1 (stereo not drawn)	16.2%	-2.2	0.9%	-6.9%	0.3%	-16.5%
O=c1[nH]c(-c2ccc(O)cc2)nc2scc(-c3cccs3)c12	93.3%	0.6	1.2%	i	7.9%	?
Cc1ccc(C(=O)Nc2ccc(N3CCN(C)CC3)cc2)cc1	1.26µM*	1.2	0.7%	-20.4%	1.2%	2.2%
CCCc1nc2c3ccccc3ccn2c1Cc1ccccc1	11.2µM*	-1.0	/	-12.0%	/	/
O=C(COc1ccccc1[N+](=O)[O-])Nc1ccc2c(c1)CCC2	10µM*	-0.1	7.6%	-50.1%	7.9%	?
Cc1ccccc1Nc1nc(N)nc(CSc2nc3ccccc3s2)n1	0.7%	-4.8	20µM*	-45.0%	-1.9%[46.1 µM]	-8.4%
Cc1nn(-c2ccccc2)c(/N=C/c2ccc(O)cc2)c1-c1ccccc1	5.62µM*	0.2	-3.1%	-21.0%	7.0%[46.1 µM]	?
Cc1ccc(CNC(=O)C2CCCN(c3nc4ccsc4c(=O)s3)C2)cc1 (stereo not drawn)	-26.1%	-0.3	-0.6%	i	0.7%	7.7%
Cc1cccc(S(=O)(=O)c2cn(Cc3ccc(F)cc3)c3cc(N4CCOCC4)c(F)cc3c2=O)c1	/	/	/	-16.1%	/	11.8%
Cc1cc(-c2nnc(SCC(=O)NC3CC3)n2C(C)C)cs1	-9.3%	1.8	1.9%	i	-2.9%	-0.6%
CCOc1ccc(CCNC(=O)Cn2ccc3cc(S(=O)(=O)N4CCCCCC4)ccc32)cc1	/	/	/	-8.3%	/	/
CC(=O)N(C)c1ccc(NC(=O)Nc2ccc(Cl)cc2)cc1	11.2µM*	0.4	/	-14.5%	2.1%	/
CC(=O)Nc1ccc(-c2nnc(SCc3ccccc3)n2C)cc1	24.7%	/	/	/	/	/
COc1ccc2c(c1)CC/C(=C\C=C\c1ccccc1OC)C2=O	11.2µM*	-3.0	24.7%	-15.0%	1.8%[46.1 µM]	?
COc1ccccc1-c1ccc(Nc2cccc(C(F)(F)F)c2)nn1	-5.6%	-0.1	-3.3%	i	-3.4%[46.1 µM]	?
COc1cccc(N2CCN(Cc3cc(=O)oc4cc(C)ccc34)CC2)c1	/	/	/	-1.3%	/	/
COc1ccc(NC(=O)CSC2=Nc3ccccc3C3=NC(CC(=O)NCCc4ccccc4)C(=O)N23)cc1 (stereo not drawn)	/	/	/	-30.9%	/	16.0%
N/C(CS(=O)(=O)c1ccccn1)=N\OC(=O)c1ccc(Cl)cc1	?	-0.4	5.5%	i	-3.9%	-1.9%
Cc1ccccc1N=C(NOCc1ccc(Cl)cc1Cl)c1nonc1N	-29.0%	-3.4	21.0%	i	-8.1%	?
O=C(/C=C/c1c(F)cccc1Cl)Nc1ncccn1	35.3%	-1.7	19.7%	i	-0.5%[46.1 µM]	-10.7%
SMILES	BRCA1 expr up	IL2 activator	Mito fusion act	PTHR1 ag	TCR activator	Chronic BCR inh
Nc1n[nH]c(C2CC2)c1N=Nc1ccc(Cl)c(Cl)c1	1.6%	-4.3	-23.2%	i	-3.6%	9.9%
CCn1ncc(C2=NOC(C(=O)Nc3cccc(C(C)=O)c3)C2)c1C (stereo not drawn)	-51.8%	0.2	-1.5%	i	9.2%	-16.2%
C/C(=N\Nc1ncc(Cl)cc1Cl)c1ccccn1	-72.1%	70.7*	-7.3%	-46.7%	0.2%	?
COc1cccc(/C=N/NC(=O)c2cc3c(OC)ccc(OC)c3[nH]2)c1O	-82.8%	-2.6	-3.0%	-1.0%	-1.9%	3.16µM*
O=C(Nc1ccc(F)cc1)C1CC2CCC1C2 (stereo not drawn)	-6.2%	0.1	5.3%	-4.1%	8.7%	-1.8%
Cc1ccc(N(CCC#N)C(=O)COC(=O)c2cc(C)oc2C)cc1	3.7%	-1.3	-2.2%	i	11.3%	0.0%
Cc1ccc(-c2csc(NC(=O)COC(=O)c3cccc(S(=O)(=O)N4CCOCC4)c3)n2)cc1	5.01µM*	-2.5	-2.9%	-16.9%[57.5 µM]	/	?
O=C(COC(=O)c1cccc([N+](=O)[O-])c1)c1ccc(OCc2ccccc2)cc1	5.01µM*	0.7	-1.9%	-2.3%	-1.4%	?
CN(Cc1ccc(C(F)(F)F)cc1)C(=O)C1CC(=O)N(Cc2ccco2)C1 (stereo not drawn)	-20.2%	0.3	/	i	1.7%	-1.4%
CCNC(=S)N/N=C/c1cccc(C)c1	10µM*	0.1	-11.3%	i	1.2%[46.1 µM]	?
Cc1ccc(-c2cc(C(=O)N3CCN(c4ccccc4O)CC3)c3ccccc3n2)o1	4.47µM*	-0.5	0.3%	-17.8%	-11.3%	?
O=C(COC(=O)COc1ccccc1[N+](=O)[O-])Nc1ccc2c(c1)OCO2	-15.1%	0.3	/	i	1.2%	-4.4%
Cn1c(COc2ccccc2)nc2ccccc21	10µM*	0.1	-7.7%	-48.8%	-2.4%	?
N=c1oc2ccccc2cc1C(=O)NC1CCCCCC1	4.47µM*	-2.2	-0.7%	i	-8.6%	?
Cc1ccc(-c2nc3c4ccccc4ccn3c2Cc2ccccc2)cc1	-34.5%	-2.5	/	i	/	/
Cc1ccc(-c2nc3sc(C(N)=O)c(N)c3c3c2CCCC3)cc1	-30.7%	-3.8	?	-0.8%	0.6%[46.1 µM]	3.7%
CCN1C(=O)[C@@H]2Cc3c([nH]c4ccccc34)C(c3cc(OC)c(OC)c(OC)c3)N2C1=S (stereo partly drawn)	-39.1%	93.7*	-18.9%	-1.6%	-11.2%	-11.6%
Cc1nnc(SCc2ccc3c(c2)OCO3)s1	8.91µM*	0.1	-2.0%	-69.4%[57.5 µM]	0.2%	?
CN(C)c1ccc(C=NNC(=S)Nc2ccc(F)cc2)cc1	3.98µM*	-0.7	/	-27.9%	-6.1%	/
CCc1ccc(NC(=O)c2ccc3nc(N)sc3c2)cc1	11.2µM*	-1.9	?	-13.6%	2.2%	?
Cn1c(CN2CCCC2)nc2cc(NC(=O)c3ccco3)ccc21	5.62µM*	-3.3	-0.1%	-19.0%[57.5 µM]	-1.2%	-11.8%
C[C@H](NC(=O)CCCOc1ccc(Cl)cc1Cl)c1nnc2ccccn12	-1.8%	-3.5	-0.8%	i	-5.7%	0.7%
O=C(CSc1nc2ccccc2n1S(=O)(=O)c1ccccc1)N1CCCCC1	14.1µM*	-0.2	-1.9%	i	-1.0%	12.5%
Cc1cc(N2CCOCC2)n2ncc(-c3ccccc3)c2n1	-61.3%	-1.0	4.0%	i	0.8%	?
COc1ccc2c(c1)C(=O)/C(=C/C=C/c1ccccc1)CC2	-1.9%	2.7	14.7%	i	-2.1%[46.1 µM]	-20.8%
